Each structure is given as a SMILES string. Values joined by “and” are separate entries in the source; they are usually repeats but may differ in a detail not shown here. Identical values can stand only once. Active and inactive are the calls of the source.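 How the source made its calls, unless noted: active means thallium flux through the channel raised or lowered by more than 3 SD from vehicle-only wells, actives on both sides; inactive means the rest.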

Assay [1] in a line: Wnt pathway potentiators raising nuclear beta-catenin – imaging, WNT3A-conditioned medium, mouse C2C12, NPC library, primary screen (AID 1117326; in the data active means nuclear beta-catenin stimulation mostly above about 4.2%, no sharp cut-off; inactive means mostly below about 10%). Conditions: stronger effect = higher value.
Assay [2] is described as follows: stimulators of insulin release from INS-1E, primary screen, cell-based, 5 mM glucose, NPC library (AID 1117329;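 active means compound raises insulin release from rat beta cells at 5 mM glucose, no numeric limit stated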). Conditions: rat INS-1E insulin secretion, at 10 µM, stronger effect = higher value.
The nature of assay [3]: growth inhibition of GSK3B-pretreated HCT116 cells – cell-based, CellTiter-Glo, 0.2 to 20 µM (AID 1117336;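 active means compounds lowering colon cancer cell viability after pretreatment blocking the GSK3B kinase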). Conditions: HCT116 viability after GSK3B inhibitor, at 20 µM, stronger effect = higher value. Background: ATP-based viability assays read luminescence as a measure of living cells.
Assay [4] in a line: inhibition of endothelial tube formation, primary screen, imaging, VEGF stimulated, CD31 staining, tube area, NPC library (AID 1117340;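 active means compound that reduces growth-factor-driven endothelial tube area in a mixed cell culture, no cutoff stated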). Conditions: VEGF-stimulated ADSC/ECFC co-culture, at 10 µM, stronger effect = higher value.
Assay [5] can be described thus: GLP1 release stimulators, primary, NCI-H716, NPC library (AID 1117341;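 active means compound raises GLP1 secretion from the human gut endocrine cells, with no numeric limit stated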). Conditions: NCI-H716 cells, at 10 µM, stronger effect = higher value.
Assay [6] in a line: HCT116 colon cancer cell growth inhibition, primary screen, CellTiter-Glo luminescence, NPC library (AID 1117342;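 active means compounds that lower survival of HCT116 colon cancer cells in the luminescence readout, no numeric limit stated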). Conditions: at 20 µM (top of the series).
Assay [7] in a line: reduced SW480 viability measured with CellTiter-Glo, NPC library, primary (AID 1117343;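 active means compounds that lower viability of the colon cancer cells in the luminescence readout, with no numeric limit stated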). Conditions: CellTiter-Glo luminescence; at 20 µM (top of the series).
Assay [8] in a line: NPC library primary testing for decreased DLD-1 cell viability via CellTiter-Glo (AID 1117346;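 active means compounds that lower survival of DLD-1 colon cancer cells in the luminescence readout, no cutoff given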). Conditions: DLD-1 viability, CellTiter-Glo luminescence; at 20 µM (top of the series).
For assay [9], the target named is 6-phosphogluconate dehydrogenase, decarboxylating (Homo sapiens) (UniProt P52209). As to the kind of experiment: inhibition of human phosphogluconate dehydrogenase – biochemical, recombinant enzyme, NADPH absorbance, primary screen (AID 1159550;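 active means at least 20% inhibition of 6-phosphogluconate dehydrogenase activity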). Conditions: recombinant 6PGD, NADPH absorbance 341 nm; at 10 µM; stronger effect = higher value.
The nature of assay [10]: EMT-state selective cytotoxicity in co-culture – imaging, PC-3E GFP, TEM4-18 mCherry, primary screen (AID 1345086;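 active means compounds killing one labelled cell type while sparing the other, by normalised counts and ratio limits, not self-fluorescent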;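 on all read-outs here: cells exposed to compound for 72 h before imaging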;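 on red/green cell ratio (normalised): normalised mesenchymal count divided by normalised epithelial count so high means epithelial killing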). Conditions: PC-3E GFP / TEM4-18 mCherry co-culture, imaging cell counts, at 1 µM; for red/green cell ratio (normalised): actives lie on both sides, counts scaled to control wells, 1 = unselective.
Assay [11] is described as follows: MELAS cybrid and Rieske KO viability enhancers – cell-based, MELAS cybrids, Rieske KO mouse fibroblasts, CellTiter-Glo, primary screen (AID 1508586;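 active means mean z-score across replicates of 1.96 or higher in either the MELAS or the Rieske mutant cell line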;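 further: z relative to plate mean and SD of compound and empty wells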). Conditions: low glucose.
Assay [12] addresses NAD(+) hydrolase SARM1 (Homo sapiens) (UniProt Q6SZW1). As to the kind of experiment: blocking NAD cleavage by SARM1 SAM-TIR – cell lysate, NAD-Glo luminescence (AID 1508614;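 active means compound whose remaining NAD level is above about 45 nM, limit read from the data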). Conditions: SAM-TIR HEK293T lysate NADase, at 1 µM, stronger effect = higher value.
The next assay relates to F380Y. Description: BK channel mutant inhibitors and activators – cell-based, U2OS BacMam, thallium flux, beta subunits, selectivity assay, profiling panel (AID 1259406).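 Further: initial slope of Thallos dye fluorescence rise after thallium is added; log ratio against the mean of 0.3% DMSO vehicle wells on the same plate.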 Conditions: U2OS BacMam BK variants, at 30 µM.
Another assay concerns F380Y/beta1. The description is as above. Conditions: U2OS BacMam BK variants, at 30 µM.
A further assay relates to F380Y/beta2Delta. The description is as above. Conditions: U2OS BacMam BK variants, at 30 µM.
In another assay the test system is F380Y/beta4. The description is as above. Conditions: U2OS BacMam BK variants, at 30 µM.
For assay [13], the target named is Calcium-activated potassium channel subunit alpha-1 (Homo sapiens) + Leucine-rich repeat-containing protein 26 (Homo sapiens) (UniProt Q12791+Q2I0M4). The description is as above. Conditions: U2OS BacMam BK variants, F380Y/Slo1WT/gamma1, at 30 µM.
Another assay concerns R275C. The description is as above. Conditions: U2OS BacMam BK variants, at 30 µM.
[14] abbreviates: measured here: epithelial PC-3E GFP cell survival.
The mark [15] stands for this setting: measured here: mesenchymal TEM4-18 mCherry cell survival.
The mark [16] stands for this setting: MELAS cybrid survival, CellTiter-Glo 48 h, stronger effect = higher value.
The mark [17] stands for this setting: Rieske KO mouse fibroblast survival, CellTiter-Glo 72 h.

Sequence of Calcium-activated potassium channel subunit alpha-1 (Homo sapiens) + Leucine-rich repeat-containing protein 26 (Homo sapiens) (Q2I0M4 whole entry, looked up, one chain of several): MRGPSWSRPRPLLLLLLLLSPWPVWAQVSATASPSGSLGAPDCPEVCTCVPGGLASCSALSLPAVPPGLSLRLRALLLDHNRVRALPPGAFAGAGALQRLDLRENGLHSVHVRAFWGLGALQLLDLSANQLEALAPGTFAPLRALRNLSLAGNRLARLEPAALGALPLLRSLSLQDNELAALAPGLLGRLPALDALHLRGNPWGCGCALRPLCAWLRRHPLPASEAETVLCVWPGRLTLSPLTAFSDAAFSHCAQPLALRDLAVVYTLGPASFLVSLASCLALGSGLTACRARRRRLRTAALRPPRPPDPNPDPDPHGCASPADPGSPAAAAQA
Sequence of 6-phosphogluconate dehydrogenase, decarboxylating (Homo sapiens) (P52209 whole entry, looked up): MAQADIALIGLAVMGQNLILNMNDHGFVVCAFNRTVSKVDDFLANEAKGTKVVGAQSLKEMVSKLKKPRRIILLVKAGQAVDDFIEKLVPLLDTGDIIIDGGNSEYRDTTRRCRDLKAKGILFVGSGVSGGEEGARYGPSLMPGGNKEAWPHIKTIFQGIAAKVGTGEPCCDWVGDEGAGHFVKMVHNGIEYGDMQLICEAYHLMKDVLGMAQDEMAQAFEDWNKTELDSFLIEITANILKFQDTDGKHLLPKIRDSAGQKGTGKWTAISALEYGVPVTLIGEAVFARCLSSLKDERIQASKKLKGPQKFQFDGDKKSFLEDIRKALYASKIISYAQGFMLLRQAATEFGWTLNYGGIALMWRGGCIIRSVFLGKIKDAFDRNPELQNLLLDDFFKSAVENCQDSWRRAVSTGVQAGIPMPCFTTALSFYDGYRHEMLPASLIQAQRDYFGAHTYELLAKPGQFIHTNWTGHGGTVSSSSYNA
Sequence of NAD(+) hydrolase SARM1 (Homo sapiens) (Q6SZW1 whole entry, looked up): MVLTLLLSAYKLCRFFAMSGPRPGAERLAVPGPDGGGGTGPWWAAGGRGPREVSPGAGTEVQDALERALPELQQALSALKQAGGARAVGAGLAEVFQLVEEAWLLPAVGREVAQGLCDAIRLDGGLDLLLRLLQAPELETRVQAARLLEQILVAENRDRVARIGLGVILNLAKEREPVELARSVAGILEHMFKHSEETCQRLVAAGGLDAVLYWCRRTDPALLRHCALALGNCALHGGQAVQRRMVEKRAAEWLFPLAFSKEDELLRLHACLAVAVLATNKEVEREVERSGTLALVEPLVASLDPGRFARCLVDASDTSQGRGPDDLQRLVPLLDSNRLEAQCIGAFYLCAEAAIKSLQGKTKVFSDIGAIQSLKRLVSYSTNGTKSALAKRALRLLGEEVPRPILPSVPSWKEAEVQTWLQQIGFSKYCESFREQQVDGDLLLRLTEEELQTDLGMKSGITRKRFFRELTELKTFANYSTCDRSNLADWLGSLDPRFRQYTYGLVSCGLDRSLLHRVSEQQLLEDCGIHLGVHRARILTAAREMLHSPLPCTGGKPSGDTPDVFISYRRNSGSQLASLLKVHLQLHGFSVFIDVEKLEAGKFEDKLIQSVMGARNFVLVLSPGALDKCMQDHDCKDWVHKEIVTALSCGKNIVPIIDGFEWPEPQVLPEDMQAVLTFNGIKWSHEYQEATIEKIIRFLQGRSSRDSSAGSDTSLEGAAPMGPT

On to `CC12CC3CC(C)(C1)CC(N)(C3)C2`, for which the nuclear beta-catenin stimulation was 2% (inactive) in assay [1] (at 10 µM) and 1% in assay [1] (stimulation, at 2 µM). In addition, the insulin secretion stimulation in assay [2] is 12% (inactive). Besides, the viability decrease in [3] is -2.8% (inactive). The tube area decrease in [4] was -6.5% (inactive). In addition, in assay [5], the GLP1 secretion stimulation is 2.8% (inactive). For the same molecule, the inhibition of viability in assay [6] was -5.4% (inactive). In addition, the results for the viability decrease (inhibition) in [7] and in assay [8] were 14.2% (inactive) and 0.65% (inactive), respectively. Besides, the inhibition (usually the relative decrease from the control value, in per cent) in assay [9] is 7.37% (inactive). For the same molecule, the red/green cell ratio (normalised) in assay [10] is 0.87 (inactive). The normalised cell number in [10] (setting [14]) was found to be 1.15; in [10] (setting [15]) it was 1. Moreover, the z-score is -0.277 (inactive) and -0.613 (inactive) in assay [11] (setting [16]); 0.678 and -0.28 in assay [11] (setting [17]). For the same molecule, the remaining NAD in [12] was 10 nM (inactive). In addition, the log fold change Tl+ flux in the assay with F380Y is 0.0112 (inactive); in the assay on F380Y/beta1, 0.0185 (inactive); in the assay on F380Y/beta2Delta it was 0.0288 (inactive); in the assay with F380Y/beta4, 0.00566 (inactive); in assay [13], -0.0203 (inactive); in the assay with R275C, 0.00266 (inactive).

In the case of `NCCc1ccc(O)c(O)c1`, the nuclear beta-catenin stimulation was 1.1% (inactive) in [1] (at 10 µM) and 0.8% in assay [1] (stimulation, at 2 µM). The insulin secretion stimulation in [2] was -3% (inactive). Besides, in assay [3], the viability decrease is 22.9% (inactive). Also, in [4], the tube area decrease was 37.7% (inactive). Also, the GLP1 secretion stimulation in assay [5] was -0.9% (inactive). Also, the inhibition of viability in assay [6] is -9.7% (inactive). Moreover, the viability decrease (inhibition) in [7] is 79.9% (active); in assay [8], 11.6% (inactive). Also, in assay [9], the inhibition was -4.79% (inactive). The red/green cell ratio (normalised) in assay [10] is 1.02 (inactive) and 0.85 (inactive). The normalised cell number is 1.41 and 1.02 in [10] (setting [14]); 1.44 and 0.87 in assay [10] (setting [15]). The z-score in assay [11] (setting [16]) is -0.31 (inactive) and 0.319 (inactive); in [11] (setting [17]), 0.135 and -0.219. Also, in assay [12], the remaining NAD is 10 nM (inactive). Further, the log fold change Tl+ flux in the assay with F380Y is 0.0174 (inactive); with F380Y/beta1 it was 0.0356 (inactive); in the assay with F380Y/beta2Delta, 0.0459 (inactive); in the assay with F380Y/beta4, 0.00195 (inactive); in [13] it was -0.0022 (inactive); in the assay on R275C, 0.00996 (inactive).

As for `CN=C(NC#N)NCCSCc1nc[nH]c1C`, the nuclear beta-catenin stimulation in assay [1] (at 10 µM) was 0.2% (inactive); in assay [1] (stimulation, at 2 µM), -1.1%. Besides, the insulin secretion stimulation in assay [2] was 1.3% (inactive). Besides, the viability decrease in assay [3] is 10.8% (inactive). In addition, the tube area decrease in assay [4] was -5.8% (inactive). The GLP1 secretion stimulation in assay [5] was -0.3% (inactive). For the same molecule, the inhibition of viability in assay [6] is 8.17% (inactive). Besides, the viability decrease (inhibition) in assay [7] was 36.9% (inactive); in [8] it was 1.2% (inactive). For the same molecule, the inhibition in assay [9] was -10.7% (inactive). Besides, the red/green cell ratio (normalised) in assay [10] was 1.04 (inactive). For the same molecule, the normalised cell number was determined as 1.01 in assay [10] (setting [14]) and 1.05 in assay [10] (setting [15]). Further, the z-score was -0.132 (inactive) and 0.533 (inactive) and -0.0775 (inactive) in [11] (setting [16]); -0.116 and -0.0466 and 0.0997 in assay [11] (setting [17]). Further, the remaining NAD in assay [12] is 10 nM (inactive). Further, the log fold change Tl+ flux in the assay on F380Y is 0.0123 (inactive); with F380Y/beta1, 0.0381 (inactive); in the assay with F380Y/beta2Delta it was -0.0232 (inactive); in the assay on F380Y/beta4, 0.031 (inactive); in assay [13] it was 0.0464 (inactive); with R275C, 0.00692 (inactive).

Turning to `CC1Cc2ccccc2N1NC(=O)c1ccc(Cl)c(S(N)(=O)=O)c1` (configuration not stated), the nuclear beta-catenin stimulation in [1] (at 10 µM) is 1% (inactive); in [1] (stimulation, at 2 µM) it was 6%. In [2], the insulin secretion stimulation was -0.1% (inactive). Besides, the viability decrease in assay [3] is -7.2% (inactive). Besides, in assay [4], the tube area decrease is 2.8% (inactive). Also, the GLP1 secretion stimulation in assay [5] was 4.6% (inactive). Moreover, in [6], the inhibition of viability was -2.13% (inactive). In addition, the viability decrease (inhibition) in assay [7] was -2.3% (inactive); in assay [8], 3.8% (inactive). Further, the inhibition in assay [9] is 0.53% (inactive). Also, the red/green cell ratio (normalised) in assay [10] is 1.37 (inactive). Moreover, the results for the normalised cell number in assay [10] (setting [14]) and in [10] (setting [15]) were 1.01 and 1.38, respectively. The z-score in assay [11] (setting [16]) was -0.244 (inactive) and 0.521 (inactive) and 0.421 (inactive); in [11] (setting [17]), 0.75 and 0.194 and 0.772. For the same molecule, in assay [12], the remaining NAD was 10 nM (inactive). For the same molecule, the log fold change Tl+ flux with F380Y was 0.00177 (inactive); in the assay with F380Y/beta1 it was 0.039 (inactive); in the assay with F380Y/beta2Delta, 0.049 (inactive); with F380Y/beta4, 0.0552 (inactive); in [13], -0.0185 (inactive); in the assay with R275C it was 0.0209 (inactive).

In the case of `CC(=O)OCC(CCn1cnc2cnc(N)nc21)COC(C)=O`, the nuclear beta-catenin stimulation in assay [1] (at 10 µM) was 0.9% (inactive); in assay [1] (stimulation, at 2 µM) it was 2.8%. In addition, the insulin secretion stimulation in [2] is 0.7% (inactive). Further, the viability decrease in assay [3] was -11.8% (inactive). The tube area decrease in assay [4] is -3.2% (inactive). Moreover, in assay [5], the GLP1 secretion stimulation is 0.4% (inactive). In addition, the inhibition of viability in assay [6] was -2.1% (inactive). For the same molecule, the viability decrease (inhibition) in [7] was 15.5% (inactive); in assay [8], -9.1% (inactive). Also, the inhibition in assay [9] was -8.38% (inactive). Further, the red/green cell ratio (normalised) in assay [10] is 0.92 (inactive). The normalised cell number was 1.23 in assay [10] (setting [14]) and 1.14 in assay [10] (setting [15]). Besides, the z-score in [11] (setting [16]) is -0.188 (inactive) and -0.285 (inactive) and 0.439 (inactive); in assay [11] (setting [17]), -0.751 and -0.17 and -0.227. Moreover, in assay [12], the remaining NAD was 10 nM (inactive). Besides, the log fold change Tl+ flux was 0.0311 (inactive) with F380Y; 0.035 (inactive) with F380Y/beta1; -0.0244 (inactive) in the assay on F380Y/beta2Delta; 0.0232 (inactive) in the assay on F380Y/beta4; 0.0418 (inactive) in assay [13]; -0.0357 (inactive) in the assay with R275C.

As for `COc1ccccc1OCCNCC(O)COc1cccc2[nH]c3ccccc3c12` (configuration not stated), the nuclear beta-catenin stimulation in assay [1] (at 10 µM) was 10.7% (inactive); in [1] (stimulation, at 2 µM), 2%. Moreover, the insulin secretion stimulation in assay [2] is 1.9% (inactive). The viability decrease in [3] is 7.2% (inactive). Further, in assay [4], the tube area decrease is 60.9% (active). Further, the GLP1 secretion stimulation in assay [5] was 11.2% (inactive). The inhibition of viability in [6] is 83.7% (active). Besides, the viability decrease (inhibition) in assay [7] was 112% (active); in [8] it was 90.5% (active). The inhibition in [9] is 6.21% (inactive). The red/green cell ratio (normalised) in assay [10] is 1.11 (inactive) and 0.93 (inactive). In addition, the normalised cell number in assay [10] (setting [14]) was 1.02 and 1.07; in assay [10] (setting [15]), 1.13 and 1. Besides, the z-score is -0.281 (inactive) and 0.201 (inactive) and -0.32 (inactive) in assay [11] (setting [16]); -0.463 and 1.15 and -0.0666 in [11] (setting [17]). Further, in assay [12], the remaining NAD was 14 nM (inactive) and 10 nM (inactive). Moreover, the log fold change Tl+ flux with F380Y is -0.0291 (inactive); in the assay with F380Y/beta1 it was 0.26 (active); in the assay on F380Y/beta2Delta, -0.29 (active); in the assay with F380Y/beta4, 0.358 (active); in assay [13], 0.204 (active); in the assay on R275C it was -0.174 (active).

These data come from PubChem BioAssay.
